# Measured values published in ChEMBL document CHEMBL4513216, “Probing the Open Global Health Chemical Diversity Library for Multistage-Active Starting Points for Next-Generation Antimalarials” (ACS Infect Dis, 2020).
# Screen size: about 65,000 compounds; about 2,100 (3.2%) showed an effect of 50% or more. The median lay at about -52%. The list comes from a sample in which strong results are over-represented; it also holds similar structures and randomly drawn compounds.
# Tested on: Plasmodium falciparum
# Test: Screen against P. falciparum Asexual Blood Stage (ABS), at 5uM
# Format: functional, Dd2
# Conditions: tested at 5 uM
row,SMILES,INHIBITION [%]
1,Clc1cccc(CNC2CCN(CCc3ccncc3)CC2)c1,92.3
2,Cc1ncc(CN2CCC3(CCCN(CC4CCC4)C3)C2)cn1 (centres undefined),-45.2
3,Cc1cccc(CNC2CCN(CCc3ccncc3)CC2)c1C,76.3
4,CCn1ccnc1CN(C)C1CCCN(Cc2ccccc2F)C1 (centres undefined),70.4
5,COc1ccccc1C1SCC(=O)Nc2c1c(=O)[nH]n2C1CCCCC1 (centres undefined),-98.6
6,Cc1cc(C[C@@H]2CCC[C@H]2NCc2cc(C)c(O)c(C)c2)on1,79.9
7,CCN(CC)C(CNC(=O)c1c(C)noc1C(C)C)c1ccsc1 (centres undefined),78.7
8,Cc1ccc(CNCCC(O)(c2nccn2C)C(F)(F)F)o1 (centres undefined),73.2
9,CCC1CN(CC(=O)NCCN2CCCCC2)c2ccccc2S1 (centres undefined),72.3
10,Cc1ccccc1CC(=O)N1C[C@@H](O)[C@H](N2CCC(F)(F)CC2)C1,-76.9
11,Fc1cnc(N2CCCC3(CCN(Cc4ccco4)C3)C2)nc1 (centres undefined),78.2
12,Cc1n[nH]cc1CNC1(c2ccc(F)cc2)CCCC1,83.4
13,Cc1csc(CN2CCC[C@]3(C[C@@H](Oc4ccccn4)CO3)C2)n1,-213
14,O=C(C1CCCCC1)N1C[C@@H]2CCNC[C@@H]21,9.5
15,Cc1cnc(N2CCC[C@@H]3CN(CC(=O)N(C)C)C[C@@H]32)nc1,-22.5
16,O=C1[C@H]2CN(Cc3ccoc3)C[C@H]2CN1Cc1cccnc1,-10
17,CNC(=O)CN1CCC12CCN(C(=O)Cc1ccccc1)C2 (centres undefined),-6.6
18,CCC1CN(CC(=O)NCCN(CC)CC)c2ccccc2S1 (centres undefined),76.7
19,CC1CN(CCc2ccncc2)CCO1 (centres undefined),-107
20,CCOC[C@H]1CC[C@H]2[C@H](CCN2Cc2c(C)noc2C)O1,-13.8
21,CCCN1CCC2(Cc3ccccc3NC2=O)C1 (centres undefined),-3.59
22,Cc1nc(COC[C@@H]2CC[C@H]3NCC[C@H]3O2)cs1,-46.5
23,O=C(CN1C[C@@H]2CC[C@H]1CN(Cc1ccccn1)C2)Nc1ccccc1,83.6
24,CC1C(=O)Nc2cccnc2N1S(=O)(=O)c1ccc(C#N)c(Cl)c1 (centres undefined),-88.9
25,CN[C@@H](C)C(=O)N(Cc1cccc(C)c1)Cc1ccccc1OC,83.6

row,SMILES,INHIBITION [%]
1,Cc1cc(C)c(CNc2cnc3ccccc3n2)c(=O)[nH]1,12.9
2,Cc1ccc(F)cc1CC(=O)N(CCN1CCOCC1)Cc1ccco1,-12.9
3,CCc1cnc(N2CC3(CCN(Cc4ccsc4)C3)C2)nc1,-19.4
4,c1cnc(N2CCO[C@H]3CN(CC4CC4)C[C@H]32)nc1,3.32
5,O=C(c1ccco1)N1CCN2C[C@H](Oc3cncnc3)C[C@H]2C1,-20.6
6,O=C1N(c2cncnc2)CCC12CCCN(Cc1cccnc1)C2 (centres undefined),-88.1
7,COc1ccc(F)cc1C(=O)C1CCCN(Cc2ccc(C)s2)C1 (centres undefined),17
8,O=S(=O)(c1cccc(Cl)c1)N1C[C@@H]2CCN[C@@H]2C1,88.1
9,CN(C)C(=O)COC[C@H]1CC[C@@H]2[C@@H](CCN2Cc2ccccn2)O1,-79.4
10,c1cc(CO[C@H]2CC[C@H]3[C@H]2OCCN3Cc2nccs2)ccn1,-84.3
11,CN(C)CCN(C(=O)Cc1ccc2c(c1)OCCO2)C1CCN(C)CC1,-48.3
12,CN(Cc1ccco1)[C@@H]1CN(Cc2cccnc2)[C@@H]2CCCO[C@H]12,-40.9
13,Fc1ccc(CNC2CCN(CCc3ccncc3)CC2)cc1F,89.8
14,Cc1cccnc1CC(C)N(C)Cc1cccs1 (centres undefined),81.7
15,Cc1cc(CN2C[C@@H]3CCCO[C@@H]3[C@H](NS(C)(=O)=O)C2)no1,-28.3
16,Cc1cnc(N2CC3(CCN(Cc4cccnc4)C3)C2)nc1,12.1
17,COCC1COCCC12CCN(C(=O)Cc1cccc(OC)c1)CC2 (centres undefined),-3.52
18,Cc1nc(CC(=O)N(C)C2CCCN(CCc3ccccc3)C2)cs1 (centres undefined),-42.4
19,Cc1cccc(CN2CC[C@H]3[C@@H]2CC(=O)N3CC2CC2)n1,-122
20,CC(C)N1CCO[C@H]2CN(C(=O)c3ccncc3)C[C@H]21,-69.9
21,Cc1n[nH]c(C)c1CC(=O)N1CCCN(C)C2(CCN(C)CC2)C1,-107
22,CCc1ccccc1OCCN(C)C(=O)CN1CCCC1,75.4
23,Fc1cnc(N2CCCC3(CCN(Cc4ccoc4)C3)C2)nc1 (centres undefined),73.7
24,Cc1noc(C)c1CN1C[C@@H]2CN(C(=O)c3cnccn3)C[C@@H]2C1,-43.4
